Out of some 39,000 compounds screened, about 3,300 (8.5%) were called active. The sample as a whole holds a higher share of actives than the screen did.
test system: HepG2; experiment: cytotoxicity call (relative viability < 0.9); details: 10 µM

How did the cytotoxicity call turn out when `C[C@H]1CN([C@@H](C)CO)C(=O)Cc2cc(NC(=O)C3CC3)ccc2O[C@@H]1CN(C)Cc1ccc2c(c1)OCO2` was run?
The cytotoxicity call was “inactive”.

How did the cytotoxicity call turn out when `Cc1ccc(S(=O)(=O)Nc2ccc3c(c2)C(=O)N([C@@H](C)CO)C[C@@H](C)[C@H](CN(C)C(=O)Cc2ccccc2)OCCCC[C@H](C)O3)cc1` was run?
The cytotoxicity call was “inactive”.

Which cytotoxicity call does the source give for `CCc1nc2ccc(C(=O)NCCCN3CCCC3=O)cn2c1N(CC)C(=O)NCCc1ccccc1` here?
Its cytotoxicity call is “inactive”.

For `CN[C@@H](C)C(=O)N[C@H]1CN(C(=O)CC(C)C)CC[C@H]2CC[C@@H](C(=O)NC(c3ccccc3)c3ccccc3)N2C1=O`, which cytotoxicity call is on record?
The cytotoxicity call was “active”.

With `CCCCCCCCCC(=O)N[C@H]1[C@H](Oc2c3cc4cc2Oc2ccc(cc2Cl)[C@@H](O[C@@H]2O[C@H](CO)[C@@H](O)[C@H](O)[C@H]2NC(C)=O)[C@@H]2NC(=O)[C@H](NC(=O)[C@@H]4NC(=O)[C@H]4NC(=O)[C@@H](Cc5ccc(c(Cl)c5)O3)NC(=O)[C@@H](N)c3ccc(O)c(c3)Oc3cc(O)cc4c3)c3ccc(O)c(c3)-c3c(O[C@H]4O[C@H](CO)[C@@H](O)[C@H](O)[C@@H]4O)cc(O)cc3[C@H](C(=O)O)NC2=O)O[C@H](CO)[C@@H](O)[C@@H]1O` as the molecule, how does the cytotoxicity call read?
Its cytotoxicity call is “inactive”.

Which cytotoxicity call does the source give for `C=CC[C@H](CC(=O)N[C@@H](CO)Cc1ccccc1)C(=O)N[C@@H](COC(=O)[C@@H](CC=C)Cc1ccc(F)cc1)Cc1ccccc1` here?
The cytotoxicity call was “inactive”.

`C=C[C@@H]1C[C@]1(NC(=O)[C@@H]1C[C@@H]2CN1C(=O)[C@H](C(C)(C)C)NC(=O)O[C@@H]1C[C@H]1CCCCCc1nc3ccc(OC)cc3nc1O2)C(=O)NS(=O)(=O)C1CC1` was tested. Which cytotoxicity call did it give?
Its cytotoxicity call is “inactive”.

With `C[C@@H]1CN([C@@H](C)CO)C(=O)c2cc(NS(=O)(=O)c3cccs3)ccc2O[C@@H](C)CCCCO[C@H]1CN(C)Cc1ccc(C(F)(F)F)cc1` as the molecule, how does the cytotoxicity call read?
The cytotoxicity call was “inactive”.

For `C[C@@H]1CN([C@@H](C)CO)C(=O)c2cc(NC(=O)Nc3ccc(C(F)(F)F)cc3)ccc2O[C@@H]1CN(C)Cc1ccc(-c2ccccc2)cc1`, which cytotoxicity call is on record?
The cytotoxicity call was “active”.

With `COc1ccc(NC(=O)N(C)C[C@@H]2Oc3ccc(NS(=O)(=O)c4cn(C)cn4)cc3C(=O)N([C@H](C)CO)C[C@H]2C)cc1` as the molecule, how does the cytotoxicity call read?
Its cytotoxicity call is “inactive”.

Which cytotoxicity call does the source give for `C[C@H](CO)N1C[C@H](C)[C@H](CN(C)Cc2ccc(Cl)c(Cl)c2)Oc2ccc(NS(=O)(=O)c3cccs3)cc2C1=O` here?
The cytotoxicity call was “inactive”.

`Cc1cc(C(=O)Nc2cccc3c2O[C@@H](CN(C)S(=O)(=O)c2cccs2)[C@@H](C)CN([C@@H](C)CO)C3=O)n(C)n1` was tested. Which cytotoxicity call did it give?
Its cytotoxicity call is “inactive”.

For `NC(=O)CCCCC(N)=O`, which cytotoxicity call is on record?
The cytotoxicity call was “inactive”.

How did the cytotoxicity call turn out when `CC(C)c1c(O)ccc2c1CC[C@H]1C(C)(C)CCC[C@]21C` was run?
Its cytotoxicity call is “active”.

Which cytotoxicity call does the source give for `COCC#Cc1cnc2c(c1)C(=O)N([C@@H](C)CO)C[C@@H](C)[C@@H](CN(C)C(=O)CCN1CCCCC1)O2` here?
Its cytotoxicity call is “inactive”.

For `Cc1noc(C)c1S(=O)(=O)Nc1ccc2c(c1)CC(=O)N([C@@H](C)CO)C[C@H](C)[C@H](CN(C)Cc1ccc3c(c1)OCO3)O2`, which cytotoxicity call is on record?
The cytotoxicity call was “inactive”.

For `COc1nc(C#N)nc(N2CCCCC2)n1`, which cytotoxicity call is on record?
The cytotoxicity call was “inactive”.

`C[C@H](CO)N1C[C@H](C)[C@H](CN(C)S(=O)(=O)c2cccs2)OCCCC[C@H](C)Oc2ccc(NC(=O)Nc3ccc(F)cc3)cc2C1=O` was tested. Which cytotoxicity call did it give?
Its cytotoxicity call is “inactive”.

How did the cytotoxicity call turn out when `COc1ccc(S(=O)(=O)N(C)C[C@H]2Oc3ccc(NS(=O)(=O)c4cn(C)cn4)cc3C(=O)N([C@H](C)CO)C[C@@H]2C)cc1` was run?
Its cytotoxicity call is “inactive”.

Which cytotoxicity call does the source give for `C[C@@H]1CN([C@@H](C)CO)C(=O)c2cc(Br)cnc2O[C@H]1CN(C)C(=O)CCN1CCCCC1` here?
The cytotoxicity call was “inactive”.

For `O=C(C[C@H]1CC[C@H]2[C@@H](COC[C@H](O)CN2S(=O)(=O)c2ccc(Cl)cc2)O1)N[C@@H]1CCN(Cc2ccccc2)C1`, which cytotoxicity call is on record?
Its cytotoxicity call is “inactive”.

For `Cc1ccc(S(=O)(=O)Nc2ccc3c(c2)C(=O)N([C@H](C)CO)C[C@H](C)[C@H](CN(C)C(=O)Nc2ccc(C(F)(F)F)cc2)OCCCC[C@H](C)O3)cc1`, which cytotoxicity call is on record?
The cytotoxicity call was “active”.

With `C[C@H](CO)N1C[C@H](C)[C@H](CN(C)CC2CCCCC2)OCCCC[C@H](C)Oc2ccc(NC(=O)CCCN(C)C)cc2C1=O` as the molecule, how does the cytotoxicity call read?
Its cytotoxicity call is “inactive”.

For `C#CCCCCCCCCCCC[C@H](O)C[C@H](O)COC(C)=O.C=CCCCCCCCCCCC[C@H](O)C[C@H](O)COC(C)=O`, which cytotoxicity call is on record?
Its cytotoxicity call is “inactive”.

With `C[C@H](CO)N1C[C@H](C)[C@H](CN(C)Cc2ccncc2)Oc2ccc(NC(=O)Nc3ccc(C(F)(F)F)cc3)cc2CC1=O` as the molecule, how does the cytotoxicity call read?
The cytotoxicity call was “active”.

`CN1C(=O)c2cc(NC(=O)c3cccs3)ccc2OC[C@@H]2O[C@@H](CC(=O)NCC(F)(F)F)CC[C@@H]21` was tested. Which cytotoxicity call did it give?
The cytotoxicity call was “inactive”.

Which cytotoxicity call does the source give for `CO[C@@H]1CN(C)C(=O)c2cc(NC(=O)c3ccc(F)cc3)ccc2OC[C@H](C)N(C(=O)CN(C)C)C[C@@H]1C` here?
The cytotoxicity call was “inactive”.

`COc1ccc2c3c([nH]c2c1)[C@@H](CO)N(CC1CCCCC1)C[C@]13CN(C1)C(=O)Nc1cccc(c1)F` was tested. Which cytotoxicity call did it give?
The cytotoxicity call was “inactive”.

How did the cytotoxicity call turn out when `C[C@H](CO)N1C[C@H](C)[C@@H](CN(C)S(=O)(=O)c2cccs2)Oc2ccc(NC(=O)C3CC3)cc2CC1=O` was run?
Its cytotoxicity call is “inactive”.

Which cytotoxicity call does the source give for `COc1ccccc1S(=O)(=O)N(C)C[C@H]1Oc2cc(Br)ccc2S(=O)(=O)N([C@H](C)CO)C[C@H]1C` here?
Its cytotoxicity call is “inactive”.

How did the cytotoxicity call turn out when `COc1ccc(NC(=O)N2C[C@@H](O)COC[C@@H]3O[C@H](CC(=O)NCc4ccccc4OC)CC[C@H]32)cc1` was run?
The cytotoxicity call was “inactive”.

For `NCc1nnc2n1CCCCC2`, which cytotoxicity call is on record?
Its cytotoxicity call is “inactive”.

With `Cc1c(-c2c(-c3ccc(F)o3)sc3ncnc(O[C@H](Cc4ccccc4OCc4ccnn4CC(F)(F)F)C(=O)O)c23)ccc(OCCN2CCN(C)CC2)c1Cl` as the molecule, how does the cytotoxicity call read?
Its cytotoxicity call is “active”.

With `C[C@H]1CN([C@@H](C)CO)C(=O)Cc2cc(NC(=O)Nc3ccc4c(c3)OCO4)ccc2O[C@@H]1CN(C)Cc1ccc(C(F)(F)F)cc1` as the molecule, how does the cytotoxicity call read?
The cytotoxicity call was “inactive”.

How did the cytotoxicity call turn out when `O=C(C[C@H]1CC[C@@H]2[C@H](COC[C@@H](O)CN2S(=O)(=O)c2ccccc2)O1)NCCN1CCCCC1` was run?
Its cytotoxicity call is “inactive”.

`CSc1nc2nc(N)nc(N)c2s1` was tested. Which cytotoxicity call did it give?
The cytotoxicity call was “inactive”.

With `Cc1noc(C)c1S(=O)(=O)Nc1ccc2c(c1)CC(=O)N([C@H](C)CO)C[C@@H](C)[C@H](CN(C)S(C)(=O)=O)O2` as the molecule, how does the cytotoxicity call read?
Its cytotoxicity call is “inactive”.

`C[C@@H]1CN([C@H](C)CO)C(=O)c2cc(C#Cc3ccccn3)cnc2O[C@H]1CN(C)C(=O)CCN1CCCCC1` was tested. Which cytotoxicity call did it give?
Its cytotoxicity call is “inactive”.

How did the cytotoxicity call turn out when `C[C@@H]1CN([C@H](C)CO)C(=O)c2cc(C#CC3CCCC3)cnc2O[C@@H]1CN(C)S(=O)(=O)c1cccc(F)c1` was run?
Its cytotoxicity call is “inactive”.

With `C[C@@H]1CCCCO[C@@H](CN(C)Cc2ccc(Cl)c(Cl)c2)[C@@H](C)CN([C@H](C)CO)C(=O)c2cc(NS(=O)(=O)c3ccccc3)ccc2O1` as the molecule, how does the cytotoxicity call read?
The cytotoxicity call was “active”.

How did the cytotoxicity call turn out when `CC(C)NC(=O)N(C)C[C@@H]1Oc2ccc(NC(=O)c3ccncc3)cc2CC(=O)N([C@@H](C)CO)C[C@H]1C` was run?
Its cytotoxicity call is “inactive”.

Which cytotoxicity call does the source give for `O=C(O[C@@H]1O[C@H]2COC(=O)c3cc(O)c(O)c(O)c3-c3c(cc(O)c(O)c3O)C(=O)O[C@@H]([C@H]1O)[C@@H]2O)c1cc(O)c(O)c(O)c1` here?
Its cytotoxicity call is “inactive”.

`C[C@H](CO)N1C[C@H](C)[C@H](CN(C)Cc2ccc3c(c2)OCCN3C)OCc2ccccc2-c2c(n(C)c3ccccc23)C1=O` was tested. Which cytotoxicity call did it give?
Its cytotoxicity call is “inactive”.

Which cytotoxicity call does the source give for `CC[n+]1oc(-c2ccccc2)cc1C` here?
The cytotoxicity call was “active”.

For `CC(C)NC(=O)Nc1ccc2c(c1)C(=O)N([C@@H](C)CO)C[C@H](C)[C@H](CN(C)S(=O)(=O)c1ccc(F)cc1)O2`, which cytotoxicity call is on record?
The cytotoxicity call was “inactive”.

How did the cytotoxicity call turn out when `O=C1C(CCS(=O)c2ccccc2)C(=O)N(c2ccccc2)N1c1ccccc1` (stereo not given) was run?
Its cytotoxicity call is “inactive”.

For `C[C@@H]1CN([C@H](C)CO)C(=O)Cc2cc(NC(=O)CCCN(C)C)ccc2O[C@H]1CN(C)Cc1ccc(Oc2ccccc2)cc1`, which cytotoxicity call is on record?
Its cytotoxicity call is “active”.

How did the cytotoxicity call turn out when `C=CCC[C@H](Cc1ccc(F)cc1)C(=O)OC[C@H](Cc1c[nH]c2ccccc12)NC(=O)[C@@H](CC=C)CC(=O)N(CCO)Cc1ccccc1` was run?
The cytotoxicity call was “active”.

How did the cytotoxicity call turn out when `C[C@@H]1CN([C@H](C)CO)C(=O)Cc2cc(NS(=O)(=O)c3ccccc3)ccc2O[C@H]1CN(C)Cc1ccc(Oc2ccccc2)cc1` was run?
The cytotoxicity call was “active”.

Which cytotoxicity call does the source give for `CC(C)C[C@H](NC(=O)[C@@H](COC(C)(C)C)NC(=O)[C@H](Cc1ccc(O)cc1)NC(=O)[C@H](CO)NC(=O)[C@H](Cc1c[nH]c2ccccc12)NC(=O)[C@H](Cc1cnc[nH]1)NC(=O)[C@@H]1CCC(=O)N1)C(=O)N[C@@H](CCCNC(=N)N)C(=O)N1CCC[C@H]1C(=O)NNC(N)=O` here?
The cytotoxicity call was “inactive”.

`COc1cccc(S(=O)(=O)N(C)C[C@H]2Oc3ncc(C#CCC(C)C)cc3C(=O)N([C@H](C)CO)C[C@@H]2C)c1` was tested. Which cytotoxicity call did it give?
Its cytotoxicity call is “active”.

How did the cytotoxicity call turn out when `CN(Cc1ccc(C(C)(C)C)cc1)Cc1cccc2ccccc12` was run?
Its cytotoxicity call is “inactive”.

`C[C@H](CO)N1C[C@H](C)[C@H](CN(C)Cc2ccc(C(=O)Nc3ccccc3N)cc2)Oc2c(NC(=O)Nc3ccc(F)cc3)cccc2C1=O` was tested. Which cytotoxicity call did it give?
Its cytotoxicity call is “inactive”.

Which cytotoxicity call does the source give for `COc1ccc2c3c([nH]c2c1)[C@H](CO)N(C[C@]13CN(C1)S(=O)(=O)c1ccccc1)C(=O)c1cnccn1` here?
The cytotoxicity call was “inactive”.

With `Cc1ccc(S(=O)(=O)Nc2ccc3c(c2)C(=O)N([C@H](C)CO)C[C@@H](C)[C@@H](CN(C)Cc2ccc(Cl)c(Cl)c2)OCCCC[C@H](C)O3)cc1` as the molecule, how does the cytotoxicity call read?
The cytotoxicity call was “inactive”.

With `Cc1noc(C)c1NC(=O)Nc1ccc2c(c1)C(=O)N([C@H](C)CO)C[C@H](C)[C@@H](CN(C)Cc1ccc(Cl)c(Cl)c1)O2` as the molecule, how does the cytotoxicity call read?
The cytotoxicity call was “inactive”.

How did the cytotoxicity call turn out when `COc1ccc(NC(=O)Nc2ccc3c(c2)[C@@H]2C[C@@H](CC(=O)NCc4ccccn4)O[C@H](CO)[C@@H]2O3)cc1` was run?
The cytotoxicity call was “inactive”.

`C[C@H]1CN([C@@H](C)CO)C(=O)c2cc(NS(=O)(=O)c3ccc(F)cc3)ccc2O[C@@H]1CN(C)Cc1ccc(Oc2ccccc2)cc1` was tested. Which cytotoxicity call did it give?
The cytotoxicity call was “inactive”.

For `C[C@H]1CN([C@@H](C)CO)C(=O)c2cc(NC(=O)CCN3CCOCC3)ccc2O[C@@H]1CN(C)Cc1ccc(C(=O)O)cc1`, which cytotoxicity call is on record?
The cytotoxicity call was “inactive”.

Which cytotoxicity call does the source give for `C[C@@H]1CN([C@H](C)CO)C(=O)c2cccc(NC(=O)Nc3ccc(C(F)(F)F)cc3)c2O[C@@H]1CN(C)Cc1ccc(C(F)(F)F)cc1` here?
The cytotoxicity call was “active”.

For `C[C@@H]1CN([C@@H](C)CO)C(=O)c2c(c3ccccc3n2C)-c2ccccc2CO[C@H]1CN(C)Cc1cccc(C(F)(F)F)c1`, which cytotoxicity call is on record?
The cytotoxicity call was “inactive”.

How did the cytotoxicity call turn out when `C[C@H]1CN([C@@H](C)CO)C(=O)c2cccc(NS(=O)(=O)c3ccc(F)cc3)c2O[C@H]1CN(C)S(=O)(=O)c1ccccc1` was run?
The cytotoxicity call was “inactive”.

With `COC(=O)c1c(CC[C@@H](CO)NC(=O)N2CCC[C@H]2Cn2cc(-c3ccccn3)nn2)oc(C(C)=O)c1C(=O)OC` as the molecule, how does the cytotoxicity call read?
The cytotoxicity call was “inactive”.

For `C[C@@H]1CN([C@H](C)CO)C(=O)c2cccc(NC(=O)Nc3ccc(F)cc3)c2O[C@@H]1CN(C)Cc1ccc(C(=O)Nc2ccccc2N)cc1`, which cytotoxicity call is on record?
Its cytotoxicity call is “inactive”.

How did the cytotoxicity call turn out when `COc1ccc(CN(C)C[C@@H]2Oc3ccc(NC(=O)CCCN(C)C)cc3C(=O)N([C@@H](C)CO)C[C@H]2C)cc1` was run?
Its cytotoxicity call is “inactive”.

Source: the antibiotic and cytotoxicity screens of Wong et al. (2023)
